Screens from PubChem.
This is one part of a sample in which hits are shown more often than they occur.
KDM5B inhibitor: KDM5B demethylase inhibition; KDM5B demethylase, FDH-coupled NADH fluorescence (FDH is formaldehyde dehydrogenase); 220,000 tested, 2.6% active; AID 1347165; Potency, µM (top dose mostly 57.7 µM), most hits filed as inhibitors; Q9UGL1; active means well fitted inhibition curve with a large enough effect; further: nearly all actives have a fitted effect of over 70% in size
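Coupled FDH/NAD⁺ fluorescence readout. KDM5BΔAP 200 nM final; compound titration, 10 min RT preincubation; substrate mix 12.5 µM H3K4me3, 25 µM 2-OG, 50 µM Fe(II), 100 µM ascorbate, 0.25 mM NAD⁺, 0.25 U/mL FDH; ΔRFU over 30 min.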
A number is an active result; – = inactive.

SMILES	KDM5B inhibitor
CC1=C[C@@H](CO)[C@H](C(C)C)C[C@H]1CC(=O)NCc1ccc(F)cc1	–
COc1ccc(CC(=O)Nc2ccc(OC)c3ncccc23)cc1	–
O=C(NCc1ccc2c(c1)OCCO2)N1CCN(S(=O)(=O)c2ccc(Cl)c(Cl)c2)CC1	–
Cc1cc(C(=O)N2CCC(NC(=O)C3CCCCC3)CC2)c2ccccc2n1	–
O=C(NC1CCCC1)c1cc2c(F)cccc2s1	–
COc1ccccc1C(=O)N1CCCN(c2nnc3cccc(C)n23)CC1	25µM
CCC(=O)NC12CC3CC(CC(C3)C1)C2	–
CCc1nc2c(c(-c3ccc(Cl)cc3)n1)CCN(Cc1ccc(OC)cc1)CC2	–
COc1cc(OC)c(C2=CCN(C(=O)c3ccccc3OCc3noc(C)n3)CC2)c(OC)c1	–
COc1ccc(C(=O)NCc2nnc3c(-c4nc(C)no4)cccn23)cc1	25µM
Cc1ccsc1C(=O)NCC1(C)CCOCC1	–
COc1ccccc1CCC(=O)Nc1cccn2nc(C(C)C)nc12	–
Cc1cc(NC(=O)[C@@H]2CCCN2S(=O)(=O)c2ccc(OC(C)C)cc2)no1	–
Cc1noc(C)c1-c1cnc(Nc2ccc(F)c(Cl)c2)c2c1CCO2	17.8µM
COc1nc2c(cc1CNC(=O)C1CCCC1)C(=O)N(CCc1ccccn1)C2	–
COc1ccc(F)cc1-c1ccc(C=O)cc1	50.1µM
CC(C)NC(=O)CSc1nnc(-c2cccnc2)o1	–
N#C/C(=C/c1ccccc1)C(=O)OCC(=O)N1CCC(Cc2ccccc2)CC1	–
Cc1cccc(-c2cc(C(=O)O)c3ccc(Br)cc3n2)c1	–
O=C1c2cnc(-c3cccc(F)c3)nc2OCCN1c1ccccc1	–
CCCCNC(=S)N(c1ccccc1)C(C)C	–
O=C1Nc2ccc(-c3ccccc3F)cc2C(=O)N2CC[C@H](NS(=O)(=O)c3cccs3)[C@@H]12	–
CCCNc1nc2ccccc2nc1C(C#N)S(=O)(=O)c1ccc(Cl)cc1 (configuration not stated)	–
CCOc1ccccc1CN1CCC(Cc2ccc(C(=O)N3CCOCC3)cc2)CC1	–
CCC(=O)Oc1ccc2c(=O)c(Oc3cc(C)cc(C)c3)c(C(F)(F)F)oc2c1	–
SMILES	KDM5B inhibitor
O=C(O)C1(Cc2ccccc2F)CCCN(c2ncccn2)C1 (configuration not stated)	–
Cn1ncc2c(C(=O)N3CCN(c4ncccn4)CC3)cc(-c3ccc([S+](C)(=O)[O-])cc3)nc21	–
COc1cc(OC)c(-c2cc(C(=O)NCc3ccc(F)cc3)c3c(-c4ccccc4)[nH]nc3n2)cc1OC	–
Oc1ccc(-c2cn3ccsc3n2)cc1	–
CC(C)Oc1ccc(C(=O)N2CCc3c(sc4ncnc(N)c34)C2)cc1	–
COCCn1c(=O)c2c(n1Cc1ccccc1)CN(Cc1cccnc1OC)CC2	35µM
CN(C(=O)CSc1nnc(-c2cccs2)n1N)C1CCCCC1	–
Cc1cn2nc(C(=O)Nc3ccc4c(c3)OCCO4)cc2c(N(C)Cc2ccccc2)n1	28.2µM
CC(=O)NC1(C)CCN(Cc2cccc(-c3ccc(N4CCOCC4)cc3)c2)C1 (configuration not stated)	32µM
NC(=O)NCCC(=O)N1CCc2onc(-c3cccc4ccccc34)c2C1	25µM
O=C(NCc1ccco1)c1cc(-c2ccccc2F)cc2c1OCCN2Cc1cccnc1	28.2µM
O=C(NC1CCN(c2cc(-c3ccccc3)[nH]n2)CC1)c1ccccc1Cl	–
COc1ncccc1-c1cc(C(=O)NCCN2CCOCC2)c2c(c1)ncn2C	35µM
COc1ccc(/C=C/c2ccc3c(c2)C(=O)N2CC[C@H](NC(=O)CCC(=O)O)[C@H]2C(=O)N3)cc1	28µM
CC(Sc1nnc(N2CCCC2)n1-c1cccc(Cl)c1)c1nc(-c2ccco2)no1 (configuration not stated)	–
Cc1c(-c2ccccc2)[nH]c2c(CNC(=O)CCn3cnnn3)cc(Cl)cc12	25µM
CCOC(=O)C(NC(=O)c1nccc2ccccc12)C(=O)OCC	–
O=C(O)C(c1c[nH]c2cc(F)ccc12)N1CCN(c2cccc(Cl)c2)CC1 (configuration not stated)	–
Cc1[nH]c2ccc(C(=O)N3CCC4(CCCN(C)C4=O)C3)cc2c1C (configuration not stated)	–
COc1ccc(-c2ccc3ncc(Nc4ccccc4C)n3n2)cn1	–
COc1ccc(F)cc1-c1cccc(C(=O)O)c1	–
Cc1nc(N2CCC(NC(=O)c3ccc(F)cc3Cl)CC2)cc(C(F)(F)F)n1	–
CCOC(=O)C(Cc1ccc(C(F)(F)F)cc1)(NC(C)=O)C(=O)OCC	–
COC(=O)c1c(NC(=O)c2ccccc2)c2cc(NC3CCOCC3)cnc2n1CC1CCCO1 (configuration not stated)	–
COc1ccc(C2(c3nc(C4CCOC4)no3)CCCC2)cc1OC (configuration not stated)	–
SMILES	KDM5B inhibitor
CCCOc1nccnc1NC1CCN(C(=O)NCc2ccco2)CC1	25.1µM
CCCNC(=O)N(C1CCOCC1)C1CCN(Cc2cccnc2)CC1	–
COc1ccc(-c2noc(CC3CCN(C(=O)Cc4ccsc4)CC3)n2)cc1	–
COc1ccc(Cc2nc3c4cnn(-c5cccc(F)c5)c4ncn3n2)cc1	–
N#C/C(=C/c1ccc(O)cc1)c1ccc(C(F)(F)F)cn1	–
CN(C)CCN(CC1CCCCC1)C(=O)Nc1ccc(F)cc1	–
O=C1COc2ccc(-c3csc(Nc4ccccc4C(F)(F)F)n3)cc2N1	–
Cc1cccc(CNC(=O)CCn2ccn3nc4c(c3c2=O)CCCC4)c1	–
CSCc1ccc(C(=O)NCc2ccco2)cc1	–
CSc1ccccc1NC(=O)c1cc(F)cc(F)c1	–
COc1ccccc1Nc1ncc2c(n1)CN(C(=O)c1cccc(C#N)c1)CCN2	–
Cc1cc(C(=O)NCc2cccs2)c2c(C3CCNCC3)noc2n1	–
O=C(COC(=O)CC(c1ccccc1)c1ccccc1)Nc1ccc(N2CCOCC2)cc1	–
CCNc1ccc(S(=O)(=O)N(CC)CC)cc1NC(=O)Cc1ccccc1F	–
COc1nc2nc(CCc3ccccc3)n(C)c2cc1-c1cccc(CO)c1	35µM
O=C(COc1ccccc1)Nc1nc2n(n1)C(c1ccc(Cl)cc1)CC(=O)N2 (configuration not stated)	–
CC1(CCCCc2ccccc2)COc2ccc(C(=O)NCCN3CCOCC3)cc2N1 (configuration not stated)	35µM
CC(=O)N1CCc2nc3sc(C(=O)Nc4ccc(Cl)cc4)c(N)c3c(C(F)(F)F)c2C1	–
C(#Cc1ccccc1)CNC12CC3CC(CC(C3)C1)C2	–
COc1cc(C)c(C)cc1S(=O)(=O)N1CCN(c2c(C)cccc2C)CC1	–
CN(C)C(=O)C(Sc1nc2ccccc2o1)c1ccccc1 (configuration not stated)	–
O=C(Cn1nc(C(=O)O)c2ccccc2c1=O)NCc1ccc(Cl)cc1	–
CCN(CC)CC1CCN(C(=O)CCc2c[nH]c3ccccc23)CC1	–
Cc1ccc2[nH]cc(CCNC(=O)NC3CCCCC3)c2c1	–
CC1Cc2cc(C(=O)Nc3cccc(-c4nnc5n4CCCCC5)c3)ccc2N1S(C)(=O)=O (configuration not stated)	–
CCOC(=O)C1CCCN(C(=O)Cc2ccc(N(Cc3cccc(C)c3)C(=O)c3ccco3)cc2)C1 (configuration not stated)	–
